Screens deposited in PubChem by Broad Institute.
CD40 NFkB inh = CD40 pathway inhibition in BL2 cells. BL2 NF-kB luciferase reporter, CD40L-induced, 4 h. hit rate 0.94% among 83,000. inhibition, % at 10 µM. AID 1053188;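 active = mean inhibition of at least 50% with a set share of replicates also reaching that level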;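 also: 0% = neutral control wells and 100% = IKK inhibitor VII at 50 µM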
Starred values were filed as active, the others as inactive; [ ] = remark or other dose. The full list was thinned out, with hits kept by preference.

SMILES	CD40 NFkB inh
Cc1ccc(C(c2nnnn2CC2CCCO2)N2CCN(C)CC2)cc1 (centres undefined)	4
Cc1cc(C)c2c(N)c(C(=O)Nc3nccs3)sc2n1	70*
COc1ccccc1C(=O)NCCC(=O)Nc1ccc(C)cn1	8
COC(=O)Cn1cnc2sc3c(c2c1=O)CCCC3	3
C[C@H]1CN([C@@H](C)CO)C(=O)c2ccccc2-c2ccccc2CO[C@@H]1CN(C)Cc1ccc(C(F)(F)F)cc1	4
C[C@@H]1CCCCO[C@@H](CN(C)Cc2ccc(C(F)(F)F)cc2)[C@H](C)CN([C@@H](C)CO)C(=O)c2cc(NC(=O)Nc3ccccc3)ccc2O1	16
COc1ccc2c3c([nH]c2c1)[C@@H](CO)N(C(=O)NC(C)C)CC31CCN(C(=O)c2cnccn2)CC1	-12[25 µM]
CCCS(=O)(=O)NC(=O)C1(C)CCCN(C(=O)c2ccc(C(F)(F)F)nc2C)C1 (centres undefined)	2
c1ccc(-c2nnc3n2N=C(c2ccc4c(c2)OCO4)CS3)nc1	6
CCCC(C)Sc1nc2c([nH]1)c(=S)n(C)c(=O)n2C (centres undefined)	93*
O=C1c2cccnc2C(=O)N1C1CCCCC1	8
Cc1nc(-c2ccc(F)cc2)c(CC(=O)N(C)CC(=O)Nc2ccccc2Cl)s1	53*
CC1Cc2nc(SCC(=O)N3CCCCC3)n(C)c(=O)c2S1 (centres undefined)	7
C[C@@H]1CN([C@@H](C)CO)C(=O)c2c(c3ccccc3n2C)-c2ccccc2CO[C@H]1CN(C)C(=O)Nc1ccccc1C(F)(F)F	64*[25 µM]
CCCn1cnc2c(SCc3ccc(Cl)cc3)nc(N)nc21	-37
Cc1noc(C)c1NC(=O)N(C)C[C@@H]1OCCCC[C@H](C)Oc2ccc(NC(=O)Nc3ccc(C(F)(F)F)cc3)cc2C(=O)N([C@H](C)CO)C[C@@H]1C	28[25 µM]
C[C@H](CO)N1C[C@H](C)[C@@H](CN(C)C(=O)C2CCCCC2)Oc2ncc(-c3cccc(C#N)c3)cc2C1=O	-5[25 µM]
O=C(N[C@@H]1CC[C@H](CCn2cc(C3CCCC3)nn2)O[C@@H]1CO)c1cccnc1	-15
COc1ccc(CN(C)C[C@H]2OCCCC[C@H](C)Oc3ccc(NS(=O)(=O)c4ccc(Cl)cc4)cc3C(=O)N([C@H](C)CO)C[C@H]2C)cc1	63*
O=C(Nc1ccc(C#Cc2ccccc2)cc1)C1CC1	-39
CCCN1CCN(S(=O)(=O)c2cn(C)nc2C)CC1	4
c1cc2c(cc1C1=NNC(=NC3CC3)SC1)OCCO2	92*
C(=Cc1cnc2ccccc2n1)c1ccc2c(c1)OCO2	98*
Cc1nn(CC(C)C)c(Cl)c1C(=O)NCC1CCCO1 (centres undefined)	0
COC(=O)c1sccc1-n1cccc1C(=O)NCc1ccccc1	15
SMILES	CD40 NFkB inh
CCCNC(=O)N1CC2(C1)CN(C(=O)Nc1ccc(F)cc1)[C@@H](CO)c1[nH]c3cc(OC)ccc3c12	-10[25 µM]
Cc1cc(N)c(C)c([N+](=O)[O-])c1C	7
C[C@H](CO)N1C[C@H](C)[C@H](CN(C)C(=O)c2ccncc2)OCCCC[C@H](C)Oc2ccc(NS(=O)(=O)c3cccs3)cc2C1=O	-12[25 µM]
O=C(NCCN1CCCC1=O)Nc1ccccc1	-12
CC1Cc2ccccc2N1C(=O)C1CCN(S(=O)(=O)c2cccs2)CC1 (centres undefined)	8
COc1ccc(-c2ccccc2[C@@H]2[C@@H](C#N)N(C(=O)C3CCC3)[C@H]2CO)cc1	-9[25 µM]
Cc1[nH]c2ccccc2c1C1=CC(=O)C=CC1=O	91*
O=C(CC1C(=O)N(c2ccccc2)C(=O)N1Cc1ccco1)Nc1ccccc1 (centres undefined)	4
COc1ccc(NS(=O)(=O)c2cc(NC(=O)Cc3n[nH]c(=O)c4ccccc34)ccc2OC)cc1	-1
CC(=O)c1sc2ccccc2c1OC(=O)c1ccco1	-6
CCCCNC(=O)Nc1c(C(=O)OC)[nH]c2ccc(C)cc12	7
Cn1c(NCc2c(O)ccc3ccccc23)nc2ccccc21	-12
Cn1nc(-c2ccc(N3CCOCC3)c(NS(=O)(=O)c3ccccc3)c2)c2ccccc2c1=O	16
CCNC(=O)COc1cccc2ccccc12	2
COc1cc(OC)c(C(=O)NCC(c2cccs2)N(C)C)cc1OC (centres undefined)	2
C[C@@H]1CN([C@H](C)CO)C(=O)c2ccccc2-c2ccccc2CO[C@@H]1CN(C)Cc1ccccc1C(F)(F)F	83*[25 µM]
O=C(NCCCN1CCOCC1)c1cccc(S(=O)(=O)NCc2ccccc2)c1	3
O=C(CCCN1C(=O)c2cccc3cccc(c23)C1=O)OCC(=O)N1CCCCC1	-3
O=C(Nc1cccc(Cl)c1)N1C[C@H]2[C@@H](c3ccccc31)[C@@H](CO)N2CC1CCOCC1	13[25 µM]
CC(=NNc1nc2ccccc2o1)c1cc2ccccc2cn1	-10
Cn1nc(C(=O)NNC(=O)c2ccc(Cl)cc2)ccc1=O	0
CNC[C@@H]1OCCCC[C@@H](C)Oc2ccc(NS(=O)(=O)c3ccc(F)cc3)cc2C(=O)N([C@H](C)CO)C[C@H]1C	-13[25 µM]
CC(=NNC(=S)N1CC2CCC(CC2)C1)c1cnccn1	26
O=C(NC(CO)C(=O)OCc1ccccc1)OCc1ccccc1 (centres undefined)	3
Nc1ccc(S(N)(=O)=O)cc1N	-45
